# About 13,000 (27%) of roughly 48,000 compounds showed an effect of 50% or more. This is one part of the list.
# System: Wolbachia pipientis
# Assay: Anti-Wolbachia Cell-Based Screen
# Assay type: functional
# Parameters: scale not given: in the data most compounds retested in dose-response had high values
# Conditions: 5 µM
row,Structure (SMILES),Percent Effect [%]
1,Cn1nc(C2CN(C(=O)c3cscn3)C2)c2nccnc21,-8.374
2,CC(C)c1n[nH]c(C2CN(Cc3nnc(C4CC4)n3C)CCO2)n1 (stereo not given),4.048
3,CC(C)NC(=O)[C@@H]1C[C@@H]2CCN(Cc3ccoc3)C[C@H]2O1.O=C(O)C(F)(F)F,74.8
4,CN1CCc2onc(Cn3cccc3)c2C1.O=C(O)C(F)(F)F,-7.222
5,Cc1ccc(S(=O)(=O)Nc2c(C)nn(C)c2C)cc1C,-30.32
6,Cc1ccc(CN2CC[C@@H]3[C@@H](CO[C@H]3CN3CCN(C)CC3)C2)s1.O=C(O)C(F)(F)F.O=C(O)C(F)(F)F.O=C(O)C(F)(F)F,97.55
7,Cc1cccc(S(=O)(=O)N2CCC3(CC2)CC(N(C)C)CO3)c1 (stereo not given),-10.34
8,CS(=O)(=O)N1CCCC12CCN(Cc1nccs1)CC2.O=C(O)C(F)(F)F,-14.48
9,COCCCC1(C(=O)O)CCCN(Cc2cc3c(cc2C)OCCO3)C1 (stereo not given),-2.058
10,CC(C)c1nnc2n1CCN(C(=O)c1ccc(CN(C)C)cc1)C2,-8.921
11,O=C(CCc1cc2n(n1)CCCN(C(=O)[C@H]1CCCO1)C2)NC1CC1,170.3
12,CN(CC(=O)N1CCCC1c1noc(C2CC2)n1)Cc1ccccc1 (stereo not given),125
13,CC(C)OCCCN(Cc1cnn(C)c1)Cc1ccccn1.O=C(O)CC(O)(CC(=O)O)C(=O)O,84.46
14,COC(=O)N1CCC(NC(=O)Cn2cc(C)c3ccccc32)CC1,-17.34
15,COCCN(C)CCN1CC2(CCN(C3CCCCC3)CC2)OC1=O,5.41
16,CC(C)c1noc(CN2CCN(C(=O)c3ccccc3F)CC2)n1,4.935
17,COc1ncccc1CNCc1c(C(C)C)nn(C)c1N(C)C,7.273
18,CN1CCC(CNC(=O)c2cccc(NC(N)=O)c2)c2ccccc21 (stereo not given),-10.01
19,CC(C)NC(=O)[C@@H]1C[C@@H](N)CN1C(=O)CCSCc1ccc(F)cc1,-8.578
20,CCc1ncc(C(=O)N2CCCCC2Cn2cccn2)s1 (stereo not given),-1.613
21,O=C(O)C(F)(F)F.O=S(=O)(C1CC1)N1CCO[C@@H]2CC(COCc3cccnc3)C[C@H]21 (stereo not given in full),111.9
22,CCN1CCN(S(=O)(=O)c2cc(Cl)c(Cl)cc2C)CC1,4.693
23,COc1ncccc1-c1nc(-c2ccccn2)nn1C1CCS(=O)(=O)C1 (stereo not given),10.63

row,Structure (SMILES),Percent Effect [%]
1,CC1CCCCN1Cc1ccc(-c2ccccc2C(=O)O)cc1 (stereo not given),-6.204
2,c1sc(C2CCCCC2)nc1CN1CCn2c(nnc2C2CC2)C1,99.95
3,CC1CCN(C(=O)C(C)N2CCc3[nH]nc(C(F)(F)F)c3C2)CC1 (stereo not given),-0.1757
4,CC(=O)Nc1ccc(CNC2CC(=O)N(Cc3cccc(F)c3)C2)cc1 (stereo not given),-1.661
5,Cc1ccc2cccc(C(=O)NCC3CCN(C(C)C)C3)c2n1 (stereo not given),-2.471
6,COC[C@@]12CC[C@@H](N3CCOCC3)C[C@H]1CCN(c1nc(CO)cs1)C2,-10.66
7,CN(C)Cc1nc2c(o1)CN(C(=O)c1ccncc1F)C2,-6.758
8,O=C(CN1CCCNC1=O)N(Cc1ccccc1)CC(F)F,-9.06
9,CCN1CCC2(CCC1=O)CN(c1cnc3ccccc3n1)CCN2C (stereo not given),10.67
10,Cc1cc(C)c2nc(CNC3CCCNC3=O)cc(O)c2c1 (stereo not given),-9.599
11,CC(NCCCn1ccnc1)c1ccc(N2CCOC2=O)cc1 (stereo not given),-1.07
12,Cc1ccc(CN2CCCC3(COCCN(Cc4c[nH]nn4)C3)C2)s1.O=C(O)C(F)(F)F.O=C(O)C(F)(F)F (stereo not given),-11.68
13,Cc1nc(C)c(CN2CCC(N(C)Cc3nnc(C4CC4)o3)C2)s1 (stereo not given),83.42
14,CNC(=O)CN1CCOC(c2cccc(N)n2)C1 (stereo not given),126.4
15,O=C(CCCc1nc2ccccc2[nH]1)N1CCCC(n2cccn2)C1 (stereo not given),-6.233
16,O=C1NCCCCC1SCc1coc(-c2ccc(F)cc2)n1 (stereo not given),-0.7587
17,COC(=O)c1ccc(NCc2csc(C)n2)cc1Cl,105.1
18,O=S(=O)(Cc1ccccc1Cl)NC(CO)c1ccco1 (stereo not given),-8.194
19,COc1cc(Cl)ccc1C(=O)NCc1n[nH]c(C)n1,-9.051
20,O=C(Nc1cnc(C2CC2)nc1)N1CCCC1,-9.25
21,Cc1cccc(C(=O)N2C[C@@H](OCc3cccnc3)[C@H]3OCCC[C@@H]32)n1.O=C(O)C(F)(F)F.O=C(O)C(F)(F)F,19.74
22,CCC(=O)c1ccc(OCC(=O)NC(C)c2ncnn2CC)cc1 (stereo not given),-19.04
23,CCOc1ncccc1CNCc1c(C)nn(C)c1N(C)C,97

row,Structure (SMILES),Percent Effect [%]
1,CCc1ccc(CN2CCN(c3ncc(Cl)cn3)CC2)nc1,-9.614
2,O=C(NCC(=O)N1CCCC(c2ccccc2)CC1)c1ccoc1 (stereo not given),114.1
3,CCNC(=O)c1ccnc(CC2COc3c(cccc3OC)C2)c1 (stereo not given),109.1
4,CN(CCCc1cc(-c2ccc(F)cc2)n(C)n1)CC(N)=O,124.4
5,COc1ccc(NC(=O)c2cnc(N(C)C3CCCCC3)nc2N)cc1,-20.25
6,CO[C@H]1CN(C(=O)c2cccnc2)[C@@H]2CCCO[C@H]12.O=C(O)C(F)(F)F,121
7,CCCS(=O)(=O)NC(=O)c1sc(C2CCCC2)nc1C,-2.065
8,CCN(C(C)=O)c1nc(CN2CCN(c3nccs3)CC2)cs1,-119
9,CCCNC(=O)C1CCCN(Cc2ccc(-n3cncn3)c(C)c2)C1 (stereo not given),5.039
10,CCC(CC)c1cc(CNC(=O)N2CCCC(c3ncc[nH]3)C2)on1 (stereo not given),-2.928
11,Cc1noc(CN2CCN(c3cncc(Cl)n3)CC2)n1,120
12,C=C1C(C)(C)[C@H]2CC[C@]1(C(=O)N1CCC(n3cc(CCO)nn3)CC1)C2,95.18
13,Cc1nc(C)n(C2CCCN(C(=O)c3ccc(F)cc3F)C2)n1 (stereo not given),4.826
14,Cc1nnc([C@@]23CCO[C@@H]2CCN(Cc2ccc4c(c2)OCO4)C3)o1,107.4
15,CCN1CCCC1CNCc1cc2cc(OC)ccc2[nH]c1=O (stereo not given),59.94
16,O=C(CCCOc1ccc(F)cc1F)N1CCCC(n2cccn2)C1 (stereo not given),132.9
17,CCOCC1CN(C(=O)c2cccn2C)Cc2cnn(CC3CC3)c21.O=C(O)C(F)(F)F (stereo not given),-14.68
18,CCCN1CCC(N(C)C(=O)c2cc(C)nc3cc(F)ccc23)CC1,11.04
19,CN(C)S(=O)(=O)N1C[C@@H]2CN(Cc3ccoc3)CCO[C@@H]2C1.O=C(O)C(F)(F)F,-19.85
20,CN1CCN(CC2CC2)C(=O)c2cnc(N3CCC(CO)CC3)nc21,85.31
21,OCCCNC1CCc2cc3c(cc21)OCCO3 (stereo not given),0.5317
22,Cc1oncc1C(=O)N1CC[C@@H]2[C@@H]1CC(=O)N2Cc1cccnc1.O=C(O)C(F)(F)F,95.81
23,CCc1cc(CNC(=O)N(C2CC2)C(C)c2ccco2)on1 (stereo not given),-6.882

row,Structure (SMILES),Percent Effect [%]
1,O=C(Nc1ccncc1)NC1CCN(c2ccccc2Cl)C1=O (stereo not given),1.637
2,CCc1cc(O)nc(C2CCCN2C(=O)c2cc(C)no2)n1 (stereo not given),-6.64
3,O=C(CNCC1CCCN1c1cccnn1)NCCc1cccs1 (stereo not given),4.052
4,Cc1ccc(=O)n(CC2(O)CCN(Cc3cnc(N(C)C)nc3)CC2)n1,82.15
5,CN(C)Cc1nn(C)c2c1CCN(C(=O)CC1CC1)C2.O=C(O)C(F)(F)F,5.365
6,COCc1nc(N(C)CCSc2ccccc2)c2cnn(C)c2n1,-20.02
7,CC(NC(=O)CCCc1ccc(Cl)cc1)c1nnn[nH]1 (stereo not given),-9.693
8,CO[C@@H]1CN(c2ccccc2)S(=O)(=O)[C@@]12CCN(Cc1cncs1)C2,104.5
9,CC(C)NC(=O)N1CCC2(CC1)COc1ccccc1S(=O)(=O)N(C)C2,105.4
10,Cc1nc(CN2CCC(N(C)Cc3nnc(C4CC4)n3C)C2)oc1C (stereo not given),102.1
11,CN(C)Cc1cnc2n1CCN(C(=O)NCc1ccccc1)CC2.O=C(O)C(F)(F)F,-3.612
12,Cc1ccsc1C(=O)N1CC(C(=O)N2CCOCC2)C2(CCOCC2)C1 (stereo not given),-2.409
13,CN(C)c1cc2c(nn1)CCN(C(=O)c1cc3c(s1)CCOC3)C2,-8.36
14,O=C(NCC1CCS(=O)(=O)C1)Nc1ccccn1 (stereo not given),11.69
15,CC1COCCN1C(=O)c1ccc(=O)n(CCOc2ccccc2)n1 (stereo not given),-6.742
16,C1CC(CN2C[C@H]3CC[C@@H]2CN(Cc2noc(C4CCCC4)n2)C3)C1,-8.86
17,COC(=O)CCCC(=O)N(C)CC1Cc2ccccc2CN1C (stereo not given),-6.642
18,CCn1cc(NC(=O)NCCN2CCc3ccccc3C2)cn1,123.6
19,Cc1ccc(C(N)=O)cc1NCCOc1cccc(C#N)c1,-8.652
20,CN(C)S(=O)(=O)N1C[C@H]2CCC[C@@]2(COCc2cccnc2)C1.O=C(O)C(F)(F)F,15.15
21,CCS(=O)(=O)N1CCC2(CCN(Cc3cccc(OC)c3)CC2)CC1.O=C(O)C(F)(F)F,-27.27

# From ChEMBL document CHEMBL3988442, “University of Dundee, Small-Polar-MMV Screening Library” (2021)
